Consider 35 compounds from publication PMC5540273 (PLoS ONE, 2017).

Molecules are shown by their SMILES.
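Further: KINOMEscan kinase panel screen.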

For the assay, the system named is PLK4. Particulars: concentration: 1 μM, replicates: in singlicate; n = 1.
As to `Clc1cc(Nc2ncnc3cc[nH]c23)ccc1OCc1ccccn1`, the “%Inh” value stood at 34%.
To `COc1cc2ncnc(Nc3ccc(OCc4ccccc4Br)c(Cl)c3)c2cc1OC.Cl` [GI261590] belongs 0%.
The same measure for `CCCc1ccc(S(=O)(=O)NC2CCN(c3ccnc(Nc4ccc(OC)cc4)n3)C2)cc1` (centres unmarked) [GSK1379737]: 0%.
Turning to `C[C@H]1CC[C@@H](C(=O)Nc2ccccc2)CN1c1cc(-c2ccc3c(N)n[nH]c3c2)nc(N)n1` [GSK2283293], the “%Inh” value amounted to 0%.
To `Fc1ccc(Nc2nccc(-c3c(-c4ccc(Cl)cc4)nn4ncccc34)n2)cc1F` [GW829058] belongs 29%.
The same measure for `COc1ccc(-c2oc3ncnc(N)c3c2-c2ccc(OC)cc2)cc1` [SB-589132]: 0%; for `Nc1nc(-c2ccc3c(N)n[nH]c3c2)cc(N2CCC[C@@H](C(=O)Nc3ccccc3)C2)n1.O=C(O)C(F)(F)F.O=C(O)C(F)(F)F` [GSK2288359]: 16%.
To `CS(=O)(=O)CCNCc1ccc(-c2ccc3ncnc(Nc4ccc(OCc5ccccc5)c(Cl)c4)c3c2)o1.Cl` [GW574783] belongs 0%; to `CNc1nccc(-c2c(-c3ccc(F)cc3)ncn2C2CCN(C)CC2)n1` [SB-222903], 0%.
On to `Cl.O=S(=O)(c1cccc(F)c1)c1ccc(Nc2ncnc3cc(Br)sc23)cc1Cl` [GSK306886], for which the “%Inh” value is reported as 26%.
The same measure for `Cl.c1ccc(Cn2ccc3cc(Nc4ncnc5ccccc45)ccc32)cc1` [GW275568]: 5%; for `FC(F)(F)c1ccc(-c2cc(-c3c[nH]nc3-c3ccccn3)ccn2)cc1` [GW599550]: 10%; for `CC(C)(C)c1ccc(-n2cnc3c(N)ncnc32)cc1` [SKF-97263]: 0%.
The same measure for `Nc1nccc2scc(-c3ccc4c(c3)CCN4C(=O)Cc3cc(F)ccc3F)c12` [GSK2587663]: 0%; for `NC(=O)c1sc(-n2cnc3ccccc32)cc1OCc1ccccc1F` [GSK1024306]: 0%.
As to `O=C(NCCCN1CCCC1=O)c1cnc(NCc2cc(Cl)ccc2Cl)nc1NC1CCNCC1`, the “%Inh” value came to 5%.
To `CN1CCC(n2cnc(-c3ccc(F)cc3)c2-c2ccnc(NC3CCNCC3)n2)CC1` [SB-229482] belongs 20%.
The same measure for `O=C(Nc1n[nH]c2nc(-c3ccco3)c(Br)cc12)c1ccc(CN2CCCC2)cc1.O=C(O)[C@H](O)[C@@H](O)C(=O)O` [SB-742352]: 3%; for `FC(F)(F)c1ccc(-c2nn3ncccc3c2-c2ccnc(Nc3cccc(C(F)(F)F)c3)n2)cc1` [GW828205]: 0%.
The same measure for `COc1ccc(NC(=O)Nc2ccc(C)c(-c3ccc(C(=O)Nc4ccncc4)cc3)c2)cc1` [GSK1398475]: 0%; for `Cl.Fc1ccccc1COc1ccc(Nc2ncnc3ccc(-c4nnc(C(F)(F)F)o4)cc23)cc1Cl` [GW424170]: 0%.
On to `CCC(CC)(CC)n1cnc2c(N)ncnc21` [SKF-97620], for which the “%Inh” value was determined as 7%.
To `Cn1ccc2ncnc(Oc3ccc(NC(=O)Nc4cccnc4)c(Cl)c3)c21` belongs 11%.
The same measure for `Cl.c1ccc(Cn2ncc3cc(Nc4ncnc5ccccc45)ccc32)cc1` [GW273749]: 0%; for `Cc1ccc(O)cc1Nc1cc(C(F)(F)F)nc2ccc(-c3ccncc3)cc12` [GW630823]: 0%; for `Cn1ccc2ncnc(Nc3ccc(Oc4cccc(Cl)c4)c(Cl)c3)c21`: 26%.
`Clc1ccc(-c2cc(-c3c[nH]nc3-c3ccccn3)ccn2)cc1` [GW681251]: the “%Inh” value is given as 4%.
Take `COC(=O)c1cccc(NC(=O)NCCNc2ccnc(Nc3ccc(F)cc3)n2)c1` [GSK1379883]: the “%Inh” value is listed as 0%.
The same measure for `C[C@@H]1CCN(C(=O)CO)C[C@@H]1N(C)c1ncnc2[nH]ccc12`: 3%; for `COc1ccc(NC(=O)c2ccc(-c3cc(-c4nnc(C)o4)ccc3C)cc2)cc1` [GW595885]: 0%; for `CC(C)N1CCC(n2cnc(-c3ccc(F)cc3)c2-c2ccnc(N)n2)CC1` [SB-223132]: 0%.
Take `Oc1ccc2ncnc(Nc3ccc(OCc4ccccc4)cc3)c2c1` [GI262866]: the “%Inh” value turned out to be 0%.
The same measure for `CC(=O)Nc1n[nH]c2ncc(-c3ccccc3)cc12` [SB-548492]: 8%.
As for `CCc1nc(-c2cccc(C)c2)c(-c2ccnc(NC(=O)c3ccccc3)c2)s1`, the “%Inh” value is 17%.
To `OCCOCCn1ccc2ncnc(Nc3ccc(Oc4cccc(Cl)c4)c(Cl)c3)c21` belongs 0%.
